# From PubChem BioAssay AID430 (Sanford-Burnham Center for Chemical Genomics, 2006)
# The whole screen tested about 63,000 compounds, of which about 1,100 (1.7%) were called active. Cut-off read from the data, not from the text of the source: active = cytotoxicity above about 50%; inactive = the rest. The entries come from a sample that favours actives as a whole. Results with a measured potency or affinity are listed apart.
# Test: HPDE-C7 pancreatic duct cell viability loss – fluorescence, HTS (AID 430);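 note: cells exposed to compound for 48 hours before viability readout; 0% = vehicle and 100% = reference cytotoxic drug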
# Settings: HPDE-C7 pancreatic duct cells viability, at 10 µM, stronger effect = higher value
row,SMILES,cytotoxicity
1,CCN=C1SC(C(=O)NCCc2ccccc2)CC(=O)N1CC (configuration not stated),5.8% (inactive)
2,COc1cc2c(=O)n(Cc3ccccc3)c(=O)n(CC(=O)C(C)(C)C)c2cc1OC,-17.8% (inactive)
3,COc1cc(NS(=O)(=O)c2ccc(C)cc2C)cc(OC)c1OC,37% (inactive)
4,CCOC(=O)C1CCN(Cc2c(O)ccc3ccccc23)CC1,-5.8% (inactive)
5,COc1ccccc1-c1cc(C(F)(F)F)nc(N2CCCC2)n1,-25.6% (inactive)
6,COc1ccc(OC)c(S(=O)(=O)n2nc(-c3ccccc3)cc2N)c1,-13.7% (inactive)
7,CCCOc1ccc(C2c3c(oc4cc(C)c(C)cc4c3=O)C(=O)N2CCCN(C)C)cc1 (configuration not stated),-4.2% (inactive)
8,COc1cc(-c2nnc(-c3cccs3)o2)cc(OC)c1OC,-21.3% (inactive)
9,O=C1Nc2ccccc2C12OCC(COc1ccc(Cl)cc1)O2 (configuration not stated),30.3% (inactive)
10,CCCN(CCC)S(=O)(=O)c1ccc(C(=O)Nc2nnc(-c3cc(OC)cc(OC)c3)o2)cc1,47.5% (inactive)
11,CCCCCC(=O)N1CCN(c2ccc(C(C)=O)cc2F)CC1,-3.3% (inactive)
12,Cc1nn(C(C)(C)C)c(OC(=O)c2cccs2)c1S(=O)(=O)c1ccccc1,54.2% (active)
13,Cc1cc(C)nc(N2CCC(C(=O)N3CCN(c4cc(Cl)ccc4C)CC3)CC2)n1,59.5% (active)
14,O=S(=O)(c1ccc(OCC(O)CNCc2ccco2)c(Cl)c1)N1CCOCC1 (configuration not stated),-9.8% (inactive)
15,COC(=O)Nc1sccc1C(=O)Nc1sccc1C(=O)OC,3.5% (inactive)
16,CC(C)(C)NC(=O)CSc1nsc(SCC(=O)NC(C)(C)C)c1C#N,1.2% (inactive)
17,CN(C)S(=O)(=O)n1cnc(-c2ccccc2)c1-c1ccccc1,-7.9% (inactive)
18,O=C(O)CCCC(=O)Nc1ccccc1Br,5.7% (inactive)
19,O=C(Nc1ccc2nc(-c3ccco3)c(-c3ccco3)nc2c1)N1CCCCCC1,29.1% (inactive)
20,O=C(NCC1CCCO1)c1sc(=S)n2c1[nH]c(=O)c1ccc(C(=O)N3CCCCC3)cc12 (configuration not stated),-5.8% (inactive)
21,COc1ccc(/C=N/n2cnnc2SCCO)cc1OC,-14.1% (inactive)
22,CCCCOC(=O)c1ccc(NC(C)=O)cc1,-11.4% (inactive)
23,COC(=O)c1[nH]c2cc(OC)ccc2c1NC(=O)CN1CCOCC1,9.3% (inactive)
24,Clc1ccccc1-c1nnc2sc(-c3ccco3)nn12,-6.1% (inactive)
25,CCCn1c(NC(=O)c2ccc(Cl)c(S(=O)(=O)N3CCCC3)c2)nc2ccccc21,16.1% (inactive)
26,COc1cc(NC(=O)Cc2nn(C)c(=O)c3ccccc23)cc(OC)c1,19.8% (inactive)

row,SMILES,cytotoxicity
1,CC(C)OCCCN1C(=O)c2[nH]nc(-c3ccccc3O)c2C1c1cccc(Cl)c1 (configuration not stated),-3.6% (inactive)
2,Brc1ccc2[nH]ncc2c1,-5.6% (inactive)
3,COc1cc2oc(=O)c(Br)c(C)c2c(OC)c1OC,-8.6% (inactive)
4,CC(=O)Nc1ccc(S(=O)(=O)NCc2cn3c(C)csc3n2)cc1,10.5% (inactive)
5,COCCNC(=O)CN(CC1CCCO1)C(=O)CCC(=O)Nc1ccccn1 (configuration not stated),-5.6% (inactive)
6,COc1ccc(-c2cc(=O)n(-c3nc4ccccc4[nH]3)[nH]2)cc1,35% (inactive)
7,O=c1[nH]c(-c2ccc(Cl)cc2)nc2c1cnn2-c1ccccc1,3.6% (inactive)
8,COc1ccc(-c2nnc(SCc3ncc(-c4ccccc4)o3)o2)cc1,-2.9% (inactive)
9,O=C(Nc1cccc2nsnc12)c1ccc2c(c1)OCCO2,-5.8% (inactive)
10,CCOC(=O)c1[nH]c(C)c(C(=O)OCC)c1C,-6% (inactive)
11,COc1ccc2c(c1)sc1nc(-c3ccccc3)cn12,53.2% (active)
12,COc1ccc(CCNC(=O)CN2CCN(c3cccc(Cl)c3)CC2)cc1OC,1.7% (inactive)
13,O=C(NCC1COCCO1)C1CCN(S(=O)(=O)c2ccccc2)CC1 (configuration not stated),-6.9% (inactive)
14,Cc1nn(C(C)(C)C)c(OC(=O)C2CCCC2)c1S(=O)(=O)c1ccccc1,-9.3% (inactive)
15,OCCN(CCO)c1ncnc2c1sc1nc(N3CCOCC3)c3c(c12)CCCC3,-3.9% (inactive)
16,CCOC(=O)c1c(C)oc2c1c(C(c1cccnc1)N1CCN(C)CC1)c(O)c1ccccc12 (configuration not stated),112% (active)
17,COc1ccc(C(=O)CSC2=C(C#N)C3(CCCCC3)C(C#N)=C(N)N2)cc1,22.5% (inactive)
18,CCCn1c(CNc2ccccc2O)nc2ccccc21,14.5% (inactive)
19,O=c1c2ccccc2oc2ncccc12,-24.9% (inactive)
20,CCOC(=O)c1c(C)oc2c1c1c(c3ccccc32)OCN(Cc2cccnc2)C1,2.1% (inactive)
21,Cn1c(Cc2ccccc2)nnc1SCC(=O)Nc1ccccc1N1CCOCC1,2.9% (inactive)
22,CCN(CC)S(=O)(=O)c1ccc2[nH]cc(C(=O)NCCN3CCCCC3C)c(=O)c2c1 (configuration not stated),0% (inactive)
23,CCOC(=O)C1=C(C)OC(N)=C(C#N)C1c1ccc(OC)c(C)c1OC (configuration not stated),-1.3% (inactive)
24,Cc1ccccc1OCC(O)Cn1c(SC(C)C)nc2c1c(=O)[nH]c(=O)n2C (configuration not stated),0.7% (inactive)
25,CCOC(=O)C1CCCN(c2c(NCC3CCCO3)c(=O)c2=O)C1 (configuration not stated),-11.3% (inactive)
26,CCOC(=O)COc1cccc2c(=O)n(CC(=O)N3CCc4ccccc43)ccc12,-7.9% (inactive)

row,SMILES,cytotoxicity
1,CCOC(=O)C1=C(SCC(=O)Nc2ccccc2)NC(=O)C(C#N)C12CCCCC2 (configuration not stated),1.9% (inactive)
2,CSCCC(NC(=O)c1cc(CC(C)C)oc1C)C(=O)O (configuration not stated),-17.8% (inactive)
3,CCc1ccc(CCC(=O)Nc2sc3c(c2C#N)CCCC3)o1,72% (active)
4,CCOc1ccc(-c2nnn(CC(=O)Nc3cc(OC)ccc3OC)n2)cc1OCC,69.5% (active)
5,O=C(CCc1ccccc1)Nc1ccncc1,0.1% (inactive)
6,CN(C)CCNc1nc(-c2ccco2)c2c(c1C#N)CC(C)(C)OC2,2.7% (inactive)
7,O=C(c1ccncc1)N1CCN(C(=O)c2cccs2)CC1,-5.3% (inactive)
8,COc1cccc(-c2nnc(NC(=O)c3ccccc3Br)o2)c1,22.6% (inactive)
9,COc1ccc(NC(=O)c2ccc(Cl)c(S(=O)(=O)N3CCc4ccccc4C3)c2)cn1,86.5% (active)
10,CCOC(=O)N1CCN(c2c(N3CCc4ccccc4C3)c(=O)c2=O)CC1,-10.2% (inactive)
11,COc1ccc(-n2nc3c(c2NC(=O)c2cc4ccccc4oc2=O)CS(=O)(=O)C3)cc1,-14.8% (inactive)
12,CCN1CCN(c2ncc(C(=O)Nc3c(F)cc(F)cc3Br)c3ccccc23)CC1,18.4% (inactive)
13,CC1CCN(C(=O)c2ccc(COc3ccccc3Cl)o2)CC1,-8.9% (inactive)
14,CC1=C(C#N)C(c2cn(-c3ccccc3)nc2-c2cccs2)C(C#N)=C(C)N1,41.2% (inactive)
15,CCCN(S(=O)(=O)c1ccc(OCC)cc1)S(=O)(=O)c1cccs1,-20.2% (inactive)
16,CCOc1ccc(-c2nnc3ccc(SCC(=O)N4CCN(c5ccccc5)CC4)nn23)cc1,56.6% (active)
17,O=C(Cn1cnc2ccccc2c1=O)NCc1ccco1,-1% (inactive)
18,O=C1CC(c2cccs2)c2cc3c(cc2N1)OCCO3 (configuration not stated),5.6% (inactive)
19,Cc1c(C(=O)OCCOC(C)C)[nH]c2c1C(=O)CC(c1ccco1)C2 (configuration not stated),59.9% (active)
20,COc1cc(C2C(C#N)=C(C)NC3=C2C(=O)CC(C)(C)C3)ccc1O (configuration not stated),-9.2% (inactive)
21,COc1ccc(-c2nsc3c(N4CCCC4)ncnc23)cc1,7.9% (inactive)
22,CCc1nc(SCC(=O)N2CCN(C(=O)c3ccco3)CC2)c2c3c(sc2n1)CCCC3,3% (inactive)
23,C(=C\c1ccccc1)/CSc1nnc(-c2ccccn2)n1Cc1ccco1,33.9% (inactive)
24,COc1ccccc1NC(=O)c1cc2n(n1)C(C(F)(F)F)CC(c1ccc3c(c1)OCO3)N2 (configuration not stated),38.9% (inactive)
25,O=c1ccnc(S/C=C/c2ccccc2)[nH]1,-11.2% (inactive)
26,CCOc1ccc(OCC)c(NC(=O)CCn2cccc2)c1,7.1% (inactive)

row,SMILES,cytotoxicity
1,Cc1ccc(-c2ccc(=O)n(CCC(=O)NCCN3CCCCC3C)n2)cc1 (configuration not stated),5.1% (inactive)
2,N#CC1=C(N)Oc2cc(O)ccc2C1c1ccccc1 (configuration not stated),-11.3% (inactive)
3,Cc1ccc(S(=O)(=O)C2(C(=O)N3CCN(C4CCCCC4)CC3)CC2)cc1,6.1% (inactive)
4,CCOc1ccc(-c2nc(N)ncc2-c2ccccc2)c(O)c1,2.3% (inactive)
5,COC(=O)CC1=NC(=O)CS1,0.6% (inactive)
6,CN(C)c1ccc(C2C=C(c3ccc(Cl)cc3OC(F)F)Nc3ncnn32)cc1 (configuration not stated),52.1% (active)
7,Cc1cc(NC(=O)c2cc(-c3ccncc3)nc3c(C)cccc23)no1,64.9% (active)
8,COCCn1c(C(C)C)nc2oc3ccccc3c(=O)c2c1=O,-9.4% (inactive)
9,COc1ccc(NS(=O)(=O)c2ccc3oc4ccccc4c3c2)cn1,25.3% (inactive)
10,C(=N\n1cnnc1)/c1cccc(OCCOc2ccccc2)c1,2.1% (inactive)
11,Cc1ccc2c(c1)nnn2C1CCN(C(=O)C2CCCCC2)CC1,-12.5% (inactive)
12,O=C(CN1CCC(NC(=O)c2ccc(F)cc2)CC1)NCc1ccccc1F,-5.6% (inactive)
13,CC(=O)C1=C(C)OC(N)=C(C#N)C1c1ccncc1 (configuration not stated),-7% (inactive)
14,CCOC(=O)CCNC(=O)CNC(=O)OCc1ccccc1,-3.8% (inactive)
15,CC(NC(=O)c1ccc(CS(=O)(=O)Cc2ccccc2F)o1)c1ccc2c(c1)OCCO2 (configuration not stated),-10.6% (inactive)
16,COCCCn1c(-c2ccsc2)nc2c1c(=O)[nH]c(=O)n2Cc1ccccc1,-11% (inactive)
17,O=C(NCc1ccc2c(c1)OCO2)c1ccc(-c2ccc(Cl)cc2)o1,53.5% (active)
18,Cc1ccc(-c2c3c(=O)n(C)c(=O)n(C)c3cn2Cc2ccccn2)cc1,-3.1% (inactive)
19,COc1cc(C2Nc3cccc4cccc(c34)N2)cc(OC)c1O,56.8% (active)
20,CCC(=O)Nc1nonc1-c1nc2ccccc2n1N(C(=O)CC)C(=O)CC,54.2% (active)
21,CN(CCc1ccccn1)Cc1ccc(Cl)cc1,-13.4% (inactive)
22,COc1ccc(C(=O)CSc2nnc(-c3ccc(S(=O)(=O)N4CCOCC4)cc3)o2)cc1,56.1% (active)
23,COc1ccccc1NC(=O)N(Cc1ccco1)Cc1cc2c(C)ccc(C)c2[nH]c1=O,22.4% (inactive)
24,CCOC(=O)Nc1cc(=O)c2ccccc2o1,53.2% (active)
